# Measured values: PubChem BioAssay (Tox21)
# Records with an inconclusive call do not appear. A call without a number means that no potency is given here. Calls of active or inactive are those of the source. Unless noted, calls come from the whole dose curve; as a rule, active = well fitted cell-killing curve with a large enough effect in the repeat runs (not every such curve was filed as active); inconclusive = weak or mixed curves, or effect the other way; inactive = no such curve, though single readings can be large or run the other way.
# Assay: qHTS assay to identify small molecule antagonists of the estrogen related receptor signaling pathway with the pleiotropic PPARgamma coactivator (PGC) from Tox21 10K library - cell viability counter screen (AID 1224840); note: nearly all actives have a fitted effect of over 40% in size
# Settings: PGC/ERR reporter cells viability, CellTiter-Fluor, 17.5 h; series mostly up to 92.4 µM
# Summary of the method: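 Following seeding of 2,000 PGC/ERR cells/well and 6 hours' incubation, test compounds were delivered in DMSO. The plates then sat 17.5 hours at 37 C before a fluorogenic live-cell protease reagent (CellTiter-Fluor) was read after 30 min.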
Structure (SMILES),Potency,"viability change, negative = cytotoxic"
C[Si](C)O[Si](C)(C)O[Si](C)(C)O[Si](C)C,inactive,–
O=C(O)C1CCC(C(=O)O)CC1 (stereo not given),inactive,–
CC(CN)CCCN (stereo not given),inactive,–
CC(C)NCC(O)COc1ccc(CC(N)=O)cc1 (stereo not given),inactive,–
CCN(CC)CCc1nc(-c2ccccc2)no1,inactive,–
CC(=O)O[C@H]1C[C@@H]2CC[C@@H]3[C@H](CC[C@@]4(C)[C@H]3C[C@H]([N+]3(C)CCCCC3)[C@@H]4OC(C)=O)[C@@]2(C)C[C@@H]1N1CCCCC1,inactive,–
OC(CCN1CCCCC1)(c1ccccc1)C1CCCCC1 (stereo not given),inactive,–
Nc1nc(N)c(-c2ccccc2)s1,inactive,–
NCc1ccccc1,inactive,–
CC(=O)N(CC(=O)N(C)C)c1ccccc1,inactive,–
CC(C)CC=O,inactive,–
O=S1(=O)N=C(O)c2ccccc21,inactive,–
O=[N+]([O-])c1cccc(Cl)c1Cl,inactive,–
CC(=O)NCCCS(=O)(=O)O,inactive,–
NC[C@H]1O[C@H](O[C@H]2[C@H](O)[C@@H](O[C@H]3O[C@H](CO)[C@@H](O)[C@H](N)[C@H]3O)[C@H](N)C[C@@H]2N)[C@H](O)[C@@H](O)[C@@H]1O,–,5.71% [at 8.39 µM] (inactive)
Cc1ccc(C(N)=O)cc1N,inactive,–
C=C(C)C(=O)OCCOc1ccccc1,inactive,–
C=CC(=O)OCCOC(=O)CCC(=O)O,inactive,–
O=C(O)[C@@H]1[C@H]2C[C@H]3c4[nH]c5ccccc5c4CCN3C[C@@H]2CC[C@@H]1O,inactive,–
CCCCCCCC/C=C\CCCCCCCC(N)=O,inactive,–
CN1CCC[C@@H]1c1cccnc1,inactive,–
Cc1nc2ccccc2n1Cc1ccc(Cl)cc1,inactive,–
Cc1cccc(OCCOc2cccc(C)c2)c1,inactive,–
CCCCCCCCCCCCCCCCCBr,–,2.64% [at 19 µM] (inactive)
C=C(C)C(=O)OC(C)C,inactive,–
CN1CCC(=C2c3ccccc3C=Cc3ccccc32)CC1,inactive,–
CCCC[C@H]1CN(CC2CCOCC2)C(=O)OC12CCN(C1(C)CCN(C(=O)c3c(C)ncnc3C)CC1)CC2,inactive,–
Nc1nc(CC(=O)O)cs1,inactive,–
CC(=O)SCc1ccco1,inactive,–
Cc1c(Cn2ccnc2)c2ccccc2n1CCC(=O)O,inactive,–

# Assay: qHTS assay to identify small molecule antagonists of the estrogen related receptor signaling pathway with the pleiotropic PPARgamma coactivator (PGC) from Tox21 10K library (AID 1224841; call rule not given here; note: actives are mostly falling curves and most rising ones were filed inactive; nearly all actives have a fitted effect of over 50% in size; note: potency is the fitted concentration of half-maximal effect)
# Settings: PGC/ERR reporter cell line, ONE-Glo luciferase, 18 h; series mostly up to 92.4 µM
# Summary of the method: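 qHTS antagonist format: PGC/ERR cells, 2k/well, compound in DMSO by pin transfer after 6 h attachment, 18 h treatment at 37 C, One-Glo luminescence read at 30 min.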
row,Structure (SMILES),Potency
1,O=C(O)C1CCC(C(=O)O)CC1 (stereo not given),inactive
2,Cc1occc1S,inactive
3,CC/C(=C\C(=N/O)C(N)=O)C(C)[N+](=O)[O-] (stereo not given),inactive
4,CC(CN)CCCN (stereo not given),inactive
5,Cc1cc(NC(=O)C(=O)O)cc(C)c1Oc1ccc(O)c2c1CCC2,inactive
6,OC(CCN1CCCCC1)(c1ccccc1)C1CCCCC1 (stereo not given),inactive
7,Nc1nc(N)c(-c2ccccc2)s1,inactive
8,NCc1ccccc1,inactive
9,CC(=O)N(CC(=O)N(C)C)c1ccccc1,inactive
10,O=[N+]([O-])c1cccc(Cl)c1Cl,inactive
11,Cc1ccc(C(N)=O)cc1N,inactive
12,C=C(C)C(=O)OCCOc1ccccc1,inactive
13,C=CC(=O)OCCOC(=O)CCC(=O)O,inactive
14,O=C(O)[C@@H]1[C@H]2C[C@H]3c4[nH]c5ccccc5c4CCN3C[C@@H]2CC[C@@H]1O,inactive
15,Cn1c(NCCN(CCO)CCCc2ccc([N+](=O)[O-])cc2)cc(=O)n(C)c1=O,inactive
16,CCCCCCCC/C=C\CCCCCCCC(N)=O,inactive
17,Cc1cccc(OCCOc2cccc(C)c2)c1,inactive
18,CN1CCC(=C2c3ccccc3C=Cc3ccccc32)CC1,inactive
19,CCCC[C@H]1CN(CC2CCOCC2)C(=O)OC12CCN(C1(C)CCN(C(=O)c3c(C)ncnc3C)CC1)CC2,inactive
20,Nc1nc(CC(=O)O)cs1,48.7 µM (active)
